The whole screen tested about 310,000 compounds, of which about 14,000 (4.5%) showed an effect of 50% or more. Effects have a minus sign here. The list comes from a sample in which strong results are over-represented; it also holds similar structures and randomly drawn compounds.
biological target: human ether-à-go-go-related gene (hERG) potassium channel (human, UniProt Q12809); experiment: primary screen, population patch clamp on CHO cells stably expressing hERG; higher = less effect of the substance
Sequence (Q12809 whole entry, looked up): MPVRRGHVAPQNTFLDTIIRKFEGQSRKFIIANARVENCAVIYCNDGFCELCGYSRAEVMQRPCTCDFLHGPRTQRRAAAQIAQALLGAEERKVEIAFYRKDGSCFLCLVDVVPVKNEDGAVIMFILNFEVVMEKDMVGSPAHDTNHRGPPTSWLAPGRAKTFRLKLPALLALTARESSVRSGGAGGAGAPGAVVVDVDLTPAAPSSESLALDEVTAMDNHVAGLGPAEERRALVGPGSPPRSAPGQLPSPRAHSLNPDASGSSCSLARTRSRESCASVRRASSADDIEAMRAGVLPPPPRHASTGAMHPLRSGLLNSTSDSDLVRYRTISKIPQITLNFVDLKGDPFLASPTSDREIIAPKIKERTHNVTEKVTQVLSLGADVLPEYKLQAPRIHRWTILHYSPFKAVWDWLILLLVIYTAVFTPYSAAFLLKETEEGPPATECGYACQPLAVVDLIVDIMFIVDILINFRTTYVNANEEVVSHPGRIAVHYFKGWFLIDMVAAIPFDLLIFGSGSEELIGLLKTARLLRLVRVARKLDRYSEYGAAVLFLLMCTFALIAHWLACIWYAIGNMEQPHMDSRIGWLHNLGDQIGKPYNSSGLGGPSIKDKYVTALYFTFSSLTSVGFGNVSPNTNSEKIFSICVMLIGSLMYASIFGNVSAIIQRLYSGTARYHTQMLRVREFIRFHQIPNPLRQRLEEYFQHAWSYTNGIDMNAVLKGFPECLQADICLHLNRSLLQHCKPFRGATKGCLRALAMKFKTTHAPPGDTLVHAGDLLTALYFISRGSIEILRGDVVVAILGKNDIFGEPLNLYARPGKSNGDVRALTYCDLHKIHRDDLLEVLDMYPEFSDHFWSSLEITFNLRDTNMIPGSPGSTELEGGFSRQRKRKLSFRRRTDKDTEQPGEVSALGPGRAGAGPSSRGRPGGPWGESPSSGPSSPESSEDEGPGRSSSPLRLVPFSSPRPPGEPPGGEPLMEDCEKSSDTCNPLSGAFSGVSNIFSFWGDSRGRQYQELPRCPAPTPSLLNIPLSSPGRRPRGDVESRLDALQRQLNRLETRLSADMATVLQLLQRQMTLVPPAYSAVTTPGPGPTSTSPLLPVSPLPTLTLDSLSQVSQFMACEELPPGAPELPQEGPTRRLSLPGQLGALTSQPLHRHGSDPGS
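Note: peak tail current of the secondary pulse compared with the same well before compound.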

**Q.** With `COc1cccc2c1OCC(C(=O)OCc1cccnc1)=C2` as the molecule, how does the “hERG current change (%, negative = inhibition) at 10uM” value read?
**A.** -17.4%

**Q.** Which “hERG current change (%, negative = inhibition) at 10uM” value does the source give for `COc1ccccc1OCCCn1cc(C(=O)C2CC2)c2ccccc21` here?
**A.** -2.64%

**Q.** How did the “hERG current change (%, negative = inhibition) at 10uM” value turn out when `O=C(CN1C(=O)CSc2ccc(S(=O)(=O)N3CCOCC3)cc21)NCc1cccnc1` was run?
**A.** 6.4%

**Q.** With `Cc1ccc(S(=O)(=O)Nc2ccccc2C(=O)Nc2nc(-c3ccc(F)cc3)cs2)cc1` as the molecule, how does the “hERG current change (%, negative = inhibition) at 10uM” value read?
**A.** 9.22%

**Q.** Which “hERG current change (%, negative = inhibition) at 10uM” value does the source give for `O=C(CO/N=C/c1ccccc1OC(F)F)NCc1ccco1` here?
**A.** -5.06%

**Q.** `CC1CCCCN1C(=O)CCc1nnc(Cc2c[nH]c3ccccc23)o1` (stereo not drawn) was tested. Which “hERG current change (%, negative = inhibition) at 10uM” value did it give?
**A.** 4.94%

**Q.** Which “hERG current change (%, negative = inhibition) at 10uM” value does the source give for `O=[N+]([O-])c1cccc(S(=O)(=O)N2CCN(c3ccccn3)CC2)c1` here?
**A.** 4.57%

**Q.** How did the “hERG current change (%, negative = inhibition) at 10uM” value turn out when `CCOc1ccc(Nc2ccc([N+](=O)[O-])c3nonc23)cc1` was run?
**A.** -53.9%

**Q.** Which “hERG current change (%, negative = inhibition) at 10uM” value does the source give for `COc1ccccc1C(=O)Nc1cc(Cl)ccc1-n1cncn1` here?
**A.** 0.114%

**Q.** How did the “hERG current change (%, negative = inhibition) at 10uM” value turn out when `O=C(Nc1ccc(Cl)cc1Cl)c1ccc2c(=O)n3c(nc2c1)CCC3` was run?
**A.** -39.8%

**Q.** How did the “hERG current change (%, negative = inhibition) at 10uM” value turn out when `O=C(O)CCC(=O)N1CCOc2ccc(Cl)cc21` was run?
**A.** 2.92%

**Q.** Which “hERG current change (%, negative = inhibition) at 10uM” value does the source give for `O=C(C[n+]1cc(-c2ccc(F)cc2)n2c1CCC2)OCc1ccccc1.[Br-]` here?
**A.** -11.9%

**Q.** How did the “hERG current change (%, negative = inhibition) at 10uM” value turn out when `CN(C(=S)NC(=O)/C=C/c1ccc(F)cc1)C1CCCCC1` was run?
**A.** 4.54%

**Q.** With `COCCNC(=O)CCC1CCN(Cc2ccc(-c3ccccc3)cc2)CC1` as the molecule, how does the “hERG current change (%, negative = inhibition) at 10uM” value read?
**A.** -63.6%

**Q.** Which “hERG current change (%, negative = inhibition) at 10uM” value does the source give for `CCOCCCNC(=O)c1cc2c(=O)n3ccccc3nc2s1` here?
**A.** -7.05%

**Q.** Which “hERG current change (%, negative = inhibition) at 10uM” value does the source give for `O=C(CC(C(=O)N1CCc2ccccc21)n1ccnc1)NCc1ccccc1` (stereo not drawn) here?
**A.** -26.5%

**Q.** How did the “hERG current change (%, negative = inhibition) at 10uM” value turn out when `O=C(O)c1nn2c(C(F)(F)F)cc(-c3cccs3)nc2c1Cl` was run?
**A.** 1.4%

**Q.** For `CCN1CCN(C2CCCCC2NS(=O)(=O)c2ccc(Cl)cc2)CC1` (stereo not drawn), which “hERG current change (%, negative = inhibition) at 10uM” value is on record?
**A.** -61.8%

**Q.** How did the “hERG current change (%, negative = inhibition) at 10uM” value turn out when `O=C(NCC(c1ccco1)N1CCc2ccccc2C1)c1cccc(F)c1` (stereo not drawn) was run?
**A.** -63.5%

**Q.** `O=C(/C=C/c1ccc(Cl)cc1)NC(=S)N1C[C@H]2C[C@H](C1)c1cccc(=O)n1C2` was tested. Which “hERG current change (%, negative = inhibition) at 10uM” value did it give?
**A.** -53.1%

**Q.** With `CS(=O)(=O)c1nc(S(=O)(=O)c2ccc(Cl)cc2)c(NCCCN2CCOCC2)s1` as the molecule, how does the “hERG current change (%, negative = inhibition) at 10uM” value read?
**A.** -46.8%

**Q.** `Cc1ccc(-c2ncccc2OC(=O)C23CC4CC(CC(C4)C2)C3)cc1.Cl` was tested. Which “hERG current change (%, negative = inhibition) at 10uM” value did it give?
**A.** 12%

**Q.** For `CCN(CC)C(=O)c1ccc(NC(=O)c2ccc(N3CCCC3=O)cc2)cc1`, which “hERG current change (%, negative = inhibition) at 10uM” value is on record?
**A.** 5.47%

**Q.** How did the “hERG current change (%, negative = inhibition) at 10uM” value turn out when `Cc1cc(Cl)c(OCCOCCN2CCN(C)CC2)c(Br)c1.O=C(O)C(=O)O` was run?
**A.** -9.48%

**Q.** How did the “hERG current change (%, negative = inhibition) at 10uM” value turn out when `COc1ccc(S(=O)(=O)N2CCC(n3cnc4cc(C(F)(F)F)ccc43)CC2)cc1` was run?
**A.** -73.1%

**Q.** With `CC(NC(=O)c1cccs1)C(=O)NC1=NCCS1` (stereo not drawn) as the molecule, how does the “hERG current change (%, negative = inhibition) at 10uM” value read?
**A.** 1.3%

**Q.** Which “hERG current change (%, negative = inhibition) at 10uM” value does the source give for `O=C(c1ccc(-c2ccccc2Cl)o1)N1CCN(S(=O)(=O)c2cccs2)CC1` here?
**A.** 15.9%

**Q.** How did the “hERG current change (%, negative = inhibition) at 10uM” value turn out when `O=C(CN1CCN(S(=O)(=O)c2ccccc2)CC1)Nc1ccc(Cl)cn1` was run?
**A.** -29.5%

**Q.** For `CCNc1nc(NCC)nc(SCCOC(=O)c2ccccc2)n1`, which “hERG current change (%, negative = inhibition) at 10uM” value is on record?
**A.** -39.4%

**Q.** How did the “hERG current change (%, negative = inhibition) at 10uM” value turn out when `Cc1ccc(NC(NC(=O)c2ccccc2[N+](=O)[O-])C(Cl)(Cl)Cl)cc1` (stereo not drawn) was run?
**A.** -5.27%

**Q.** `CCOC(=O)c1ccc2nc(NC(NC(C)=O)(C(=O)OC)C(F)(F)F)sc2c1` (stereo not drawn) was tested. Which “hERG current change (%, negative = inhibition) at 10uM” value did it give?
**A.** 13.6%

**Q.** For `C/C=C(\C)C(=O)NCCN1C2=NC[C@@H](Cc3ccccc3)N2C[C@@H]1Cc1ccc(OC)cc1`, which “hERG current change (%, negative = inhibition) at 10uM” value is on record?
**A.** -60.3%

**Q.** Which “hERG current change (%, negative = inhibition) at 10uM” value does the source give for `CCOc1ccc2nc(SCC(=O)NCc3ccc4c(c3)OCO4)[nH]c2c1` here?
**A.** -24.2%

**Q.** For `CNCc1ccc(OCc2ccccc2)c(OC)c1`, which “hERG current change (%, negative = inhibition) at 10uM” value is on record?
**A.** 0.71%

**Q.** How did the “hERG current change (%, negative = inhibition) at 10uM” value turn out when `CCNC(=O)CC1C(=O)N(c2cccc(C)c2)C(=O)N1CCC(C)C` (stereo not drawn) was run?
**A.** -75%

**Q.** For `CCOc1cc(CNCCN2CCOCC2)ccc1OCc1ccccc1Cl.Cl`, which “hERG current change (%, negative = inhibition) at 10uM” value is on record?
**A.** -41.8%

**Q.** For `O=c1ccc2cc(S(=O)(=O)Nc3ccc(Br)cc3)ccc2o1`, which “hERG current change (%, negative = inhibition) at 10uM” value is on record?
**A.** 5.32%

**Q.** Which “hERG current change (%, negative = inhibition) at 10uM” value does the source give for `COc1cccc(CNCc2cccnc2)c1OCc1ccccc1.Cl` here?
**A.** 19.3%

**Q.** How did the “hERG current change (%, negative = inhibition) at 10uM” value turn out when `CCC(=O)Nc1cccc(NC(=S)NC(=O)c2cccs2)c1` was run?
**A.** 3.59%

**Q.** Which “hERG current change (%, negative = inhibition) at 10uM” value does the source give for `O=C(c1ccccc1)N1CCN(c2ncnc3c(-c4ccccc4)nsc23)CC1` here?
**A.** 6.38%

**Q.** `CC1CCCC(NC(=O)COC(=O)c2ccc(N(C)C)cc2)C1C` (stereo not drawn) was tested. Which “hERG current change (%, negative = inhibition) at 10uM” value did it give?
**A.** -1.77%

**Q.** `Cc1ccc(NC(=O)CSc2nnc(CNC(=O)c3cccs3)o2)c(C)c1` was tested. Which “hERG current change (%, negative = inhibition) at 10uM” value did it give?
**A.** 6.79%

**Q.** Which “hERG current change (%, negative = inhibition) at 10uM” value does the source give for `O=C(NCCc1ccccc1)c1ccc(CS(=O)Cc2ccc(Cl)cc2)o1` (stereo not drawn) here?
**A.** -58.8%

**Q.** `CSc1ccccc1C(=O)N1CCN(c2ccc(F)cc2)CC1` was tested. Which “hERG current change (%, negative = inhibition) at 10uM” value did it give?
**A.** -17.5%

**Q.** For `O=C(Nc1ccc2c(c1)OCO2)c1cc(-c2ccncc2)nc2ccccc12`, which “hERG current change (%, negative = inhibition) at 10uM” value is on record?
**A.** -3.22%

**Q.** `Cc1ccc2cc(CCNC(=O)c3ccco3)c(=O)[nH]c2c1` was tested. Which “hERG current change (%, negative = inhibition) at 10uM” value did it give?
**A.** -13.6%

**Q.** Which “hERG current change (%, negative = inhibition) at 10uM” value does the source give for `O=C(NC1CCCCC1)C(c1cccs1)N(CC1CCCO1)C(=O)c1csnn1` (stereo not drawn) here?
**A.** -16.1%

**Q.** Which “hERG current change (%, negative = inhibition) at 10uM” value does the source give for `COc1ccc(C2(c3ccc(OC)cc3)NC(=O)N(CC(=O)Nc3ccc(OC)c(OC)c3)C2=O)cc1` here?
**A.** -2.49%

**Q.** Which “hERG current change (%, negative = inhibition) at 10uM” value does the source give for `CCCCOc1ccc(C2C(C(=O)c3cccs3)=C(O)C(=O)N2CCN2CCOCC2)cc1` (stereo not drawn) here?
**A.** 21.8%

**Q.** For `CC(C)C(=O)Nc1ccc2c(c1)nc(CCN1CCN(c3ccccc3)CC1)n2C`, which “hERG current change (%, negative = inhibition) at 10uM” value is on record?
**A.** -40.4%

**Q.** Which “hERG current change (%, negative = inhibition) at 10uM” value does the source give for `O=C(COc1ccc2c(c1)C(=O)CC1(CCCCC1)O2)NCc1ccccn1` here?
**A.** -33.9%

**Q.** For `COc1ccc(OC)c(-n2nnnc2SCC(=O)NCCc2ccccc2)c1`, which “hERG current change (%, negative = inhibition) at 10uM” value is on record?
**A.** -20.3%

**Q.** `CN1CC(C(=O)c2ccc(Cl)cc2)C(c2ccc(N(C)C)cc2)C1` (stereo not drawn) was tested. Which “hERG current change (%, negative = inhibition) at 10uM” value did it give?
**A.** -57.9%

**Q.** How did the “hERG current change (%, negative = inhibition) at 10uM” value turn out when `CCN(c1cccc(C)c1)C(C(=O)Nc1ccc(OC)cc1)c1cc2c(cc1[N+](=O)[O-])OCO2` (stereo not drawn) was run?
**A.** 21.1%

— publication PMC4336329 (PLoS ONE, 2015)
